Experimental findings from the supplement of paper PMC9446081 are described below.

± gives the standard deviation of the averaged measurements.

Sequence of MurC (C4ZRI6 whole entry, looked up): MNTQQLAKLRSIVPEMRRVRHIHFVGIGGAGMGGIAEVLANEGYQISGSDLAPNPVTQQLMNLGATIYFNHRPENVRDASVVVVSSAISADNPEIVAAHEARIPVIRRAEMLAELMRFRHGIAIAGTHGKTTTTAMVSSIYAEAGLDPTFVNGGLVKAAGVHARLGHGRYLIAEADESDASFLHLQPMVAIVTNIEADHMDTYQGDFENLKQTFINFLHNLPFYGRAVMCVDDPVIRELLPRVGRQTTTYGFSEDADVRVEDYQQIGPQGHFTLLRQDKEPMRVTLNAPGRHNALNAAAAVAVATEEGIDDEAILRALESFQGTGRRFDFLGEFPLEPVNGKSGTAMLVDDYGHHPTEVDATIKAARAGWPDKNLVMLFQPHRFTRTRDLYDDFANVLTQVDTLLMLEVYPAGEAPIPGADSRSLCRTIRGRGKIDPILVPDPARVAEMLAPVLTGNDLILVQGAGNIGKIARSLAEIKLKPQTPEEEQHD

In the assay the target is MurC (UniProt C4ZRI6). Kind of assay: relative enzymatic activity vs untreated control (fraction); higher = less inhibition. The conditions noted are these: 100 µM; incubation time: 2 h at 37 C. The procedure:
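In vitro enzymatic inhibition assays (ProFoldin kits) for 12 purified essential E. coli enzymes or complexes, each treated with 218 active antibacterial compounds at 100 µM for 2 h at 37°C. Read-outs were fluorescence or absorbance (phosphate detection, dye binding), converted to activity via standard curves and expressed relative to untreated DMSO controls.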
In the case of `O=C([O-])CCC(=O)OCC(NC(=O)C(Cl)Cl)C(O)c1ccc([N+](=O)[O-])cc1.[Na+]` (stereo not given), the relative enzymatic activity was 1.01 ± 0.081. In turn, `CC1CCc2c(N3CCC(O)CC3)c(F)cc3c(=O)c(C(=O)O)cn1c23` (stereo not given) displayed a relative enzymatic activity of 0.92 ± 0.079.

Compound `NC(C(=O)NC1C(=O)N2C(C(=O)O)=C(Cl)CSC12)c1ccccc1` (stereo not given) had a relative enzymatic activity of 0.944 ± 0.023. As to `CC[C@H]1OC(=O)[C@H](C)[C@@H](O[C@H]2C[C@@](C)(OC)[C@@H](O)[C@H](C)O2)[C@H](C)[C@@H](O[C@@H]2O[C@H](C)C[C@H](N(C)C)[C@H]2O)[C@](C)(O)C[C@@H](C)CN(C)[C@H](C)[C@@H](O)[C@]1(C)O`, the relative enzymatic activity was determined as 1.06 ± 0.02. With `CC(O)C1C(=O)N2C(C(=O)O)=C(SC3CNC(C(=O)N(C)C)C3)C(C)C12` (stereo not given), the relative enzymatic activity was 0.359 ± 0.25.

In turn, `CC(=O)On1cc(F)c(=O)[nH]c1=O` displayed a relative enzymatic activity of 1.07 ± 0.079. The figure for `O=C1CN(N=Cc2ccc([N+](=O)[O-])o2)C(=O)N1` is 1.051 ± 0.0033; for `Nc1c2ccccc2nc2ccccc12` it is 0.998 ± 0.044; for `CC[C@H]1OC(=O)C[C@@H](O)[C@H](C)[C@@H](O[C@@H]2O[C@H](C)C[C@H](N(C)C)[C@H]2O)[C@@H](CC=O)C[C@@H](C)C(=O)/C=C/[C@]2(C)O[C@H]2[C@@H]1C` it is 1.02 ± 0.099.

On to `NCCC(O)C(=O)NC1CC(N)C(OC2OC(CN)C(O)C(O)C2O)C(O)C1OC1OC(CO)C(O)C(N)C1O.O` (stereo not given), for which the relative enzymatic activity was 1.0305 ± 0.00019. The figure for `CC1C(NC(=O)C(=NOC(C)(C)C(=O)O)c2csc(N)n2)C(=O)N1S(=O)(=O)O` (stereo not given) is 1.016 ± 0.0098.

Take `C=CC1=C(C(=O)O)N2C(=O)[C@@H](NC(=O)/C(=N\O)c3csc(N)n3)[C@H]2SC1`: the relative enzymatic activity came out at 1 ± 0.028. Under `NC(=O)N/N=C/c1ccc([N+](=O)[O-])o1` stands 1.08 ± 0.033; under `Cc1ccc(S(=O)(=O)O)cc1.NC1CCN(c2nc3c(cc2F)c(=O)c(C(=O)O)cn3-c2ccc(F)cc2F)C1.O` (stereo not given), 0.988 ± 0.17; under `CON=C(C(=O)NC1C(=O)N2C(C(=O)[O-])=C(COC(N)=O)CSC12)c1ccco1.[Na+]` (stereo not given), 1.33 ± 0.083.

The compound `CC(C)[C@@H](CC[C@@H](C)[C@H]1CC[C@H]2[C@@H]3[C@H](O)C[C@H]4C[C@@H](NCCCNCCCCN)CC[C@]4(C)[C@H]3CC[C@]12C)OS(=O)(=O)O` returned a relative enzymatic activity of 0.882 ± 0.078. The figure for `CC1(C)SC2C(N3C(=O)C(c4ccccc4)NC3(C)C)C(=O)N2C1C(=O)[O-].[K+]` (stereo not given) is 0.925 ± 0.025.

`N[C@@H](C(=O)N[C@@H]1C(=O)N2C(C(=O)O)=C(Cl)CC[C@H]12)c1ccccc1` showed a relative enzymatic activity of 0.967 ± 0.054.

The compound `COC1(NC(=O)C2SC(=C(C(N)=O)C(=O)O)S2)C(=O)N2C(C(=O)O)=C(CSc3nnnn3C)CSC21` (stereo not given) returned a relative enzymatic activity of 0.978 ± 0.098.

Take `CN1CCN(c2cc3c(cc2F)c(=O)c(C(=O)O)cn3-c2ccc(F)cc2)CC1.Cl`: the relative enzymatic activity is 0.9809 ± 0.0032. The figure for `Nc1nc(/C(=N/O)C(=O)N[C@@H]2C(=O)N3C(C(=O)O)=C(/C=C4\CCN([C@@H]5CCNC5)C4=O)CS[C@H]23)ns1` is 0.717 ± 0.24.

For `CCn1cc(C(=O)O)c(=O)c2cc(F)c(N3CCN(C(=S)Nc4cc(C(F)(F)F)ccc4Cl)CC3)cc21`, the relative enzymatic activity is 1.07 ± 0.069. As for `COc1cc2c(cc1OC)C(=O)C(CC1CCN(Cc3ccccc3)CC1)C2.Cl` (stereo not given), the relative enzymatic activity was 0.993 ± 0.29. On to `Cl.O=C1CC2(CCCC2)CC(=O)N1CCCCN1CCN(c2ncccn2)CC1`, for which the relative enzymatic activity turned out to be 1.073 ± 0.0016. With `N[C@@H]1CC[C@@H](c2ccc(Cl)c(Cl)c2)c2ccccc21`, the relative enzymatic activity was 0.806 ± 0.12. `CCn1cc(C(=O)O)c(=O)c2cc(F)c(N3CCN(C)CC3)cc21.CS(=O)(=O)O` came in with a relative enzymatic activity of 1.02 ± 0.013. Under `CC(C)CCCC(=O)N[C@@H](CCNCS(=O)(=O)O)C(=O)N[C@H](C(=O)N[C@@H](CCNCS(=O)(=O)O)C(=O)N[C@H]1CCNC(=O)[C@H]([C@@H](C)O)NC(=O)[C@H](CCNCS(=O)(=O)O)NC(=O)[C@H](CCNCS(=O)(=O)O)NC(=O)[C@H](CC(C)C)NC(=O)[C@H](CC(C)C)NC(=O)[C@H](CCNCS(=O)(=O)O)NC1=O)[C@@H](C)O` stands 1.16 ± 0.21. Under `CON=C1CN(c2nc3c(cc2F)c(=O)c(C(=O)O)cn3C2CC2)CC1CN.CS(=O)(=O)O` (stereo not given) stands 0.669 ± 0.18.

`O=C(O)c1c(O)c2c([nH]c1=O)CCCC2`: the relative enzymatic activity turned out to be 0.602 ± 0.36. `COc1cc(Cc2cnc(N)nc2N)cc(OC)c1OC` came in with a relative enzymatic activity of 1.03 ± 0.086.

Turning to `CC[C@@H](C)CCCCC(=O)N[C@@H](CCN)C(=O)N[C@H](C(=O)N[C@@H](CCN)C(=O)N[C@H]1CCNC(=O)[C@H]([C@@H](C)O)NC(=O)[C@H](CCN)NC(=O)[C@H](CCN)NC(=O)[C@H](CC(C)C)NC(=O)[C@@H](Cc2ccccc2)NC(=O)[C@@H](CCN)NC1=O)[C@@H](C)O`, the relative enzymatic activity came out at 1.03 ± 0.032. For the compound `O=C(NC(CO)C(O)c1ccc([N+](=O)[O-])cc1)C(Cl)Cl` (stereo not given), the relative enzymatic activity came to 1.04 ± 0.033.

`COC12C(COC(N)=O)C3=C(C(=O)C(C)=C(N)C3=O)N1CC1NC12` (stereo not given) yielded a relative enzymatic activity of 0.719 ± 0.092.

As to `NC(=O)[C@@H]1CC[C@@H]2CN1C(=O)N2OS(=O)(=O)O`, the relative enzymatic activity was found to be 1.04 ± 0.022. The compound `CCCC[P+](CCCC)(CCCC)Cc1ccc(NC(=O)[C@H](Cc2ccc3ccccc3c2)N/C(=N/C2CCCCC2)NC2CCCCC2)cc1` came in with a relative enzymatic activity of 0.557 ± 0.44. Under `CN(C)C1C(O)=C(C(N)=O)C(=O)C2(O)C(O)=C3C(=O)c4c(O)cccc4C(C)(O)C3CC12.Cl` (stereo not given) stands 1.05 ± 0.039; under `N[C@@H](C(=O)N[C@@H]1C(=O)N2C(C(=O)O)=C(Cl)CS[C@H]12)c1ccccc1`, 0.902 ± 0.062; under `Cc1nnc(SCC2=C(C(=O)[O-])N3C(=O)C(NC(=O)Cn4cnnn4)C3SC2)s1.[Na+]` (stereo not given), 1.05 ± 0.11. Under `O=C(NO)c1cn(-c2cccc(C(=O)N3CCC4(CC3)C(=O)NCN4c3ccccc3)c2)nn1` stands 0.552 ± 0.15; under `CN(C)C1C(O)=C(C(N)=O)C(=O)C2(O)C(O)=C3C(=O)c4c(O)ccc(Cl)c4C(O)C3CC12.Cl` (stereo not given), 1.021 ± 0.0019.
